High-throughput results deposited in PubChem by National Center for Advancing Translational Sciences (NCATS).
TrxR1 substrate – is turned over as a substrate by rat TrxR1 | O89049 | purified TrxR1 substrate turnover, NADPH consumption readout | Potency, µM (titrated, usually from 114 µM), for inactives: top-dose activity change, negative = substrate turnover | 390,000 tested, 0.01% active; further: nearly all actives have a fitted effect of over 50% in size
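Rat TrxR1, dispensed at 90 nM, was prereduced with 400 uM NADPH (final) for 5 min at ~22 deg C, then incubated with compound 15 min before 400 uM selenite. A first-read NADPH fluorescence drop versus no-compound background flagged substrates.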
GLS inhibitor – glutaminase GLS (human) inhibition; O94925; GLS enzymatic activity, qHTS titration; Potency, µM (top dose mostly 45.5 µM), without a hit: at the top dose activity change, negative = inhibition, usual class: inhibitors; 410,000 tested, 0.21% active; AID 624170
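Human kidney-isoform GLS in 45 mM KH2PO4 pH 8.2, 0.02% Tween-20, with compound, started with 1mM L-Glutamine (added stock). Glutamate oxidase/HRP/Amplex red coupled fluorescence read at start and after 30 min at RT.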
rTrxR1 inhibitor – inhibitors of rat thioredoxin reductase 1 | 390,000 tested, 1% active | AID 588453 | recombinant rTrxR1, NADPH fluorescence consumption, selenite substrate | O89049 | Potency, µM (titrated, usually from 114 µM), without a hit: at the top dose activity change, negative = inhibition, hits mostly inhibitors; further: nearly all actives have a fitted effect of over 65% in size
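Rat TrxR1 (90 nM in the dispensed reagent) was pre-reduced with 400 uM NADPH for 5 min at room temperature, then incubated with compound for 15 min. After 400 uM selenite was added, NADPH fluorescence (Ex 340/Em 450 nm) was followed for 8 min.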
mIDH1 inhibitor – human IDH1 R132H inhibition; O75874; IDH1-R132H enzyme, NADPH consumption, diaphorase/resazurin fluorescence; Potency, µM (series often up to 76.6 µM), inactives show top-dose activity change, negative = inhibition, usual class: inhibitors; 390,000 tested, 0.093% active; AID 602179; further: nearly all actives have a fitted effect of over 65% in size
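IDH1-R132H (0.5 ug/mL) preincubated 30 min with compound, then NADPH (0.016 mM) and alpha-KG (2 mM) added; 80 min at RT, pH 7.5. Remaining NADPH coupled via diaphorase/resazurin to fluorescence (540/590 nm); concentration-response curves normalized to no-enzyme control.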
Active calls of the source: *; [ ] = another dose, or the depositor's remark. Rows were chosen to be rich in hits. Some 1.2% of all compounds tested hit in one or more screens of this group. The call rests on the fitted dose curve; in most records, active means well fitted curve in the direction sought with a large enough effect; inconclusive means small, poorly fitted or top-dose-only effect, or another doubt; inactive means no such curve, though single readings can be large; an effect the other way counts as inactive or inconclusive. On the % scale 0 is the no-effect control and ±100 the full control effect; potency means the concentration at half of the fitted maximal effect.

How did CN(C)C(=O)c1ccc(Nc2nnc(-c3ccc(O)cc3)c3ccccc23)cc1 do in these assays?
TrxR1 substrate: -15%; GLS inhibitor: 11µM*; rTrxR1 inhibitor: -16%; mIDH1 inhibitor: -6%

What do the screens show for `Cc1[nH]c2ccccc2c1C(=O)COC(=O)c1ccccc1SCC(=O)N1CCCC1`?
TrxR1 substrate: -8%[0.0914 µM]; rTrxR1 inhibitor: -14%

How did O=C1[C@@H]2C(c3cccnc3)=NO[C@@H]2C(=O)N1c1ccc2ccccc2c1 do in these assays?
TrxR1 substrate: 9%[57.1 µM]; GLS inhibitor: -14%; rTrxR1 inhibitor: 16µM*; mIDH1 inhibitor: 3%

What do the screens show for `CC1=C[C@@H](O)CC(C)(C)[C@@H]1/C=C/C(C)=C/C=C/C(C)=C/C=C/C=C(C)/C=C/C=C(C)/C=C/C1=C(C)C[C@H](O)CC1(C)C`?
GLS inhibitor: -13%

What do the screens show for `CCCn1c(SC(C)C(=O)NC2CCCC(C)C2C)n[nH]c1=O` (stereo not drawn)?
GLS inhibitor: 2%; mIDH1 inhibitor: 5%

What do the screens show for `Cc1ccccc1S(=O)(=O)NC1OC(=O)C(Cl)=C1Cl` (stereo not drawn)?
TrxR1 substrate: -8%; GLS inhibitor: 22%; rTrxR1 inhibitor: 13µM*; mIDH1 inhibitor: 1%

Results for CCc1cccc(C)c1Nc1c(-c2ccc(SC)cc2)nc2sccn12 ?
TrxR1 substrate: 1%; GLS inhibitor: 3%; rTrxR1 inhibitor: 16%; mIDH1 inhibitor: inconclusive

Results for Cc1ccc(/C=N/NC(=O)c2ccc(-c3ccccc3)cc2)o1 ?
TrxR1 substrate: 5%[57.1 µM]; GLS inhibitor: -5%; rTrxR1 inhibitor: 23%[57.1 µM]; mIDH1 inhibitor: 1%

Results for CCCCOc1cccc(C(=O)NC(=S)Nc2cccnc2)c1 ?
TrxR1 substrate: -12%; GLS inhibitor: -2%; rTrxR1 inhibitor: 25µM*; mIDH1 inhibitor: -1%

How did COc1ccc(C(C)=O)cc1COC(=O)Cc1cc(OC)c(OC)c(OC)c1 do in these assays?
TrxR1 substrate: 4%; GLS inhibitor: -7%; rTrxR1 inhibitor: 40µM*; mIDH1 inhibitor: -8%

How did Oc1ccc(Cl)cc1C1=NNC(c2cccs2)C1 (stereo not drawn) do in these assays?
TrxR1 substrate: 4%; GLS inhibitor: inconclusive; rTrxR1 inhibitor: inconclusive; mIDH1 inhibitor: -13%

What do the screens show for `Cc1ccc(C)c2c(C)ccnc12`?
TrxR1 substrate: 61%; rTrxR1 inhibitor: 64%

Results for Nc1c(C(=O)Nc2ccccc2)sc2nc(N3CCOCC3)c3c(c12)CCCC3 ?
GLS inhibitor: -1%; mIDH1 inhibitor: -4%

How did COc1cc2cc(Oc3ccc4ccc(=O)oc4c3)c(=O)oc2cc1O[C@@H]1O[C@H](CO)[C@@H](O)[C@H](O)[C@H]1O do in these assays?
TrxR1 substrate: 20%; GLS inhibitor: 18µM*; rTrxR1 inhibitor: 4%; mIDH1 inhibitor: 0%

What do the screens show for `CCOc1cc(C2Nc3ccccc3C(=O)N2c2ccccc2)ccc1O` (stereo not drawn)?
TrxR1 substrate: 29%[57.1 µM]; GLS inhibitor: 2%; rTrxR1 inhibitor: 9%[57.1 µM]; mIDH1 inhibitor: 3%

What do the screens show for `CCO/C=C1\SC(=S)N(c2ccc(Cl)cc2)C1=O`?
TrxR1 substrate: -16%; GLS inhibitor: 2%; rTrxR1 inhibitor: -12%; mIDH1 inhibitor: -5%

What do the screens show for `O=C(NCc1ccc(F)cc1)c1ccc2c(c1)N(Cc1c(F)cccc1Cl)C(=O)CS2`?
TrxR1 substrate: 9%[2.29 µM]; GLS inhibitor: 2%; rTrxR1 inhibitor: 27%; mIDH1 inhibitor: -7%

Results for Cc1ccccc1Nc1nc(CSc2nnc(-c3ccoc3C)n2C)cs1 ?
TrxR1 substrate: -7%; rTrxR1 inhibitor: 50µM*; mIDH1 inhibitor: 3%

Results for Cc1ccc(C)n1/N=C1/NC(=O)CS1 ?
TrxR1 substrate: -14%; GLS inhibitor: 10µM*; rTrxR1 inhibitor: inconclusive; mIDH1 inhibitor: -3%

What do the screens show for `CC(=O)c1ccc(-n2c(CCC(=O)O)ccc2-c2cccs2)cc1`?
TrxR1 substrate: 3%; GLS inhibitor: 52%; rTrxR1 inhibitor: 32µM*; mIDH1 inhibitor: -25%
